Several values for one entry are separate records, joined by “and”; a condition that tells them apart may be missing. Equal values may be shown once. More than one record can exist for a structure, and the calls need not agree. Activity calls are given as the source filed them. Unless noted, calls come from the whole dose curve; as a rule, active = well fitted curve in the direction sought with a large enough effect in the repeat runs; inconclusive = weak or mixed curves; inactive = no such curve, though single readings can be large; an effect the other way counts as inactive or inconclusive.
Key:
[1] = qHTS assay to identify small molecule antagonists of the glucocorticoid receptor (GR) signaling pathway - cell viability counter screen (AID 720693); note: nearly all actives have a fitted effect of over 55% in size; note: potency is the fitted concentration of half-maximal effect
[2] = qHTS assay for identifying genotoxic compounds that show differential cytotoxicity against isogenic chicken DT40 cell lines with known DNA damage response pathways - wild type cell line (AID 743012); note: nearly all actives have a fitted effect of over 60% in size; note: potency is the fitted concentration of half-maximal effect
How it was run: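 Using parental DT40 (300 cells/well), compounds delivered in DMSO incubate 40 h at 37 C/5% CO2. CellTiter-Glo reagent then stands 30 min at room temperature, and luminescence gives cell viability.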

[3] = qHTS assay for identifying genotoxic compounds that show differential cytotoxicity against isogenic chicken DT40 cell lines with known DNA damage response pathways - Rev3 mutant cell line (AID 743014); note: nearly all actives have a fitted effect of over 55% in size; note: potency is the fitted concentration of half-maximal effect
[4] = qHTS assay for identifying genotoxic compounds that show differential cytotoxicity against isogenic chicken DT40 cell lines with known DNA damage response pathways - Rad54/Ku70 mutant cell line (AID 743015); note: nearly all actives have a fitted effect of over 60% in size; note: potency is the fitted concentration of half-maximal effect
[5] = qHTS assay to identify small molecule antagonists of the androgen receptor (AR) signaling pathway - cell viability counter screen (AID 743033; note: nearly all actives have a fitted effect of over 45% in size; note: potency is the fitted concentration of half-maximal effect)
[6] = biological target: Androgen receptor (Homo sapiens) (UniProt P10275); assay: qHTS assay to identify small molecule agonists of the androgen receptor (AR) signaling pathway using the MDA cell line (AID 743040; note: nearly all actives have a fitted effect of over 20% in size)
How it was run: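 MDA-kb2 breast carcinoma cells carrying MMTV-luciferase (responsive to AR and GR), plated 5 h then treated 16 h with compounds at 37C, 0% CO2. Read-out was ONE-Glo luminescence after 30 min at room temperature.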

[7] = qHTS assay to identify small molecule antagonists of the androgen receptor (AR) signaling pathway using the MDA cell line - cell viability counter screen (AID 743041; note: nearly all actives have a fitted effect of over 45% in size; note: potency is the fitted concentration of half-maximal effect)
How it was run: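 MDA-kb2 AR-luc cells (MMTV-luciferase, AR/GR responsive) treated with compounds plus R1881 agonist for 16 h at 37C. CellTiter-Fluor added at 15.5 h; fluorescence read after 30 min in the same wells.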

[8] = biological target: Androgen receptor (Homo sapiens) (UniProt P10275); assay: qHTS assay to identify small molecule antagonists of the androgen receptor (AR) signaling pathway using the MDA cell line (AID 743042; note: nearly all actives have a fitted effect of over 55% in size; note: potency is the fitted concentration of half-maximal effect)
How it was run: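 MDA-kb2 breast carcinoma cells carrying MMTV-luciferase (AR/GR responsive) were co-treated with compounds and the agonist R1881 for 16 h at 37C. Inhibition read as ONE-Glo luminescence; CellTiter-Fluor fluorescence measured in parallel for cytotoxicity.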

[9] = qHTS assay to identify small molecule antagonists of the thyroid receptor (TR) signaling pathway - cell viability counter screen (AID 743064); note: nearly all actives have a fitted effect of over 50% in size; note: potency is the fitted concentration of half-maximal effect
How it was run: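 Viability of T3-stimulated (1 nM final) GH3.TRE-Luc cells is measured by CellTiter-Fluor fluorescence after 23.5 h compound exposure at 37 °C plus 30 min reagent incubation.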

[10] = qHTS assay to identify small molecule antagonists of the thyroid receptor (TR) signaling pathway (AID 743065); note: nearly all actives have a fitted effect of over 55% in size; note: potency is the fitted concentration of half-maximal effect
How it was run: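 GH3.TRE-Luc rat pituitary cells (two TREs driving luciferase) were dosed with compound, then stimulated with 1 nM T3 (final) for 23.5 h at 37 C. ONE-Glo luminescence was the read-out, with CellTiter-Fluor fluorescence as the cytotoxicity counter-screen.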

[11] = test system: thyroid hormone receptor (rat, GH3 cells); assay: qHTS assay to identify small molecule agonists of the thyroid receptor (TR) signaling pathway (AID 743066; calls by dose curve)
[12] = qHTS assay to identify small molecule antagonists of the estrogen receptor alpha (ER-alpha) signaling pathway - cell viability counter screen (AID 743074; calls by dose curve;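 note: HEK293 cells carrying ER-alpha-UAS-bla reporter stimulated with 17beta-estradiol; nearly all actives have a fitted effect of over 45% in size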; note: potency is the fitted concentration of half-maximal effect)
Aromatase (Homo sapiens) = Aromatase (Homo sapiens) (UniProt P11511); assay: qHTS assay to identify aromatase inhibitors (AID 743083); note: nearly all actives have a fitted effect of over 55% in size; note: potency is the fitted concentration of half-maximal effect
[13] = biological target: Androgen receptor (Homo sapiens) (UniProt P10275); assay: qHTS assay to identify small molecule antagonists of the androgen receptor (AR) signaling pathway (AID 743035; active = well fitted inhibition curve with a large enough effect in the signal ratio in the repeat runs, not every such curve was filed as active; inconclusive = weak or mixed curves, or effect the other way; inactive = no such curve, though single readings can be large or run the other way; the % refers to the signal ratio; note: potency is the fitted concentration of half-maximal effect)
How it was run: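 Using qHTS, AR-UAS-bla GripTite HEK293 cells received compound, then R1881, and were cultured 16 h at 37C/5% CO2 before a 2 h room-temperature LiveBLAzer B/G FRET substrate step and fluorescence measurement.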

[14] = biological target: Estrogen receptor (Homo sapiens) (UniProt P03372); assay: qHTS assay to identify small molecule agonists of the estrogen receptor alpha (ER-alpha) signaling pathway (AID 743075; calls by dose curve; note: potency is the fitted concentration of half-maximal effect); details: HEK293 ER-alpha-UAS-bla, beta-lactamase FRET ratio, 18 h; activation: at 70.1 µM (top of the series)
[15] = qHTS assay to identify small molecule antagonists of the estrogen receptor alpha (ER-alpha) signaling pathway using the BG1 cell line - cell viability counter screen (AID 743081);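 note: compound given together with 17beta-estradiol as the ER stimulus; nearly all actives have a fitted effect of over 45% in size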; note: potency is the fitted concentration of half-maximal effect
[16] = biological target: Estrogen receptor (Homo sapiens) (UniProt P03372); assay: qHTS assay to identify small molecule antagonists of the estrogen receptor alpha (ER-alpha) signaling pathway (AID 743069; active = well fitted curve in the direction sought with a large enough effect in the signal ratio in the repeat runs, not every such curve was filed as active; inconclusive = weak or mixed curves, or effect the other way; inactive = no such curve, though single readings can be large or run the other way; the % refers to the signal ratio)
How it was run: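 HEK293 ER-alpha-UAS-bla GripTite cells, held overnight in 2% charcoal-stripped FBS, 5,000 cells/well, preincubated 4 h, then compound plus 17beta-estradiol for 18 h at 37C. Beta-lactamase read by LiveBLAzer B/G FRET substrate, 2 h at room temperature.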

[17] = biological target: Estrogen receptor (Homo sapiens) (UniProt P03372); assay: qHTS assay to identify small molecule agonists of the estrogen receptor alpha (ER-alpha) signaling pathway using the BG1 cell line (AID 743079); details: BG1Luc4E2 cells, ERE-luciferase agonist, 22 h; for activation: at 70.3 µM (top of the series); note: potency is the fitted concentration of half-maximal effect; for all read-outs here: nearly all actives have a fitted effect of over 20% in size
[18] = qHTS assay to identify small molecule antagonists of the estrogen receptor alpha (ER-alpha) signaling pathway using the BG1 cell line (AID 743080; calls by dose curve;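 note: BG1 cells stimulated with 17beta-estradiol alongside compound; nearly all actives have a fitted effect of over 25% in size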)
How it was run: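 After 5 days in phenol-red-free 10% charcoal-stripped FBS medium, BG1-Luc-4E2 cells were seeded, left 24 h at 37 C, co-treated with compounds and 17beta-estradiol for 21.5 h, then assayed for viability and luciferase.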
% is set by controls: 0 for no effect and ±100 for the full control effect.

Sequence of Androgen receptor (Homo sapiens) (P10275 whole entry, looked up): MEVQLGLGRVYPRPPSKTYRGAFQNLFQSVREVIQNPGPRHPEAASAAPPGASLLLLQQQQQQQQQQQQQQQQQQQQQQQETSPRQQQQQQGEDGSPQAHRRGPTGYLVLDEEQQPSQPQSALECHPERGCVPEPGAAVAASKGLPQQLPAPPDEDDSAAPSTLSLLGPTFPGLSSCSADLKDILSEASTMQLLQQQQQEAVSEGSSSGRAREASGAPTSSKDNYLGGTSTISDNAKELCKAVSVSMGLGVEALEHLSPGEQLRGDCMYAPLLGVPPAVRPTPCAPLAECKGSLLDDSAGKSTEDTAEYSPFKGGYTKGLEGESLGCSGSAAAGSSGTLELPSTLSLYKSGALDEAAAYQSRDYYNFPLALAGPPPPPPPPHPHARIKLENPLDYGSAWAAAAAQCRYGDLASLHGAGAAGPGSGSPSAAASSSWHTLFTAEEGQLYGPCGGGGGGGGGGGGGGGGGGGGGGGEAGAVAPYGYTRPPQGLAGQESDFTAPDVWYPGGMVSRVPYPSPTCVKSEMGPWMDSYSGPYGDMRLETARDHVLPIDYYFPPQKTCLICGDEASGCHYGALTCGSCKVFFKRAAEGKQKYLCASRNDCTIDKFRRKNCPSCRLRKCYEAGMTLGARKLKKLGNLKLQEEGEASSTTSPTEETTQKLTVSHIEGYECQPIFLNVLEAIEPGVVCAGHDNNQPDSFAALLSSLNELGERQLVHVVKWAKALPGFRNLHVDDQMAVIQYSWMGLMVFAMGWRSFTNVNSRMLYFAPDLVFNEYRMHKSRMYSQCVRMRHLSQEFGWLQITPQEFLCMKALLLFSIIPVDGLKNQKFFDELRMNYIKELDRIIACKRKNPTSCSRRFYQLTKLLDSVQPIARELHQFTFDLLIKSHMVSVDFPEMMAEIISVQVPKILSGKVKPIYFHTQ
Sequence of Estrogen receptor (Homo sapiens) (P03372 whole entry, looked up): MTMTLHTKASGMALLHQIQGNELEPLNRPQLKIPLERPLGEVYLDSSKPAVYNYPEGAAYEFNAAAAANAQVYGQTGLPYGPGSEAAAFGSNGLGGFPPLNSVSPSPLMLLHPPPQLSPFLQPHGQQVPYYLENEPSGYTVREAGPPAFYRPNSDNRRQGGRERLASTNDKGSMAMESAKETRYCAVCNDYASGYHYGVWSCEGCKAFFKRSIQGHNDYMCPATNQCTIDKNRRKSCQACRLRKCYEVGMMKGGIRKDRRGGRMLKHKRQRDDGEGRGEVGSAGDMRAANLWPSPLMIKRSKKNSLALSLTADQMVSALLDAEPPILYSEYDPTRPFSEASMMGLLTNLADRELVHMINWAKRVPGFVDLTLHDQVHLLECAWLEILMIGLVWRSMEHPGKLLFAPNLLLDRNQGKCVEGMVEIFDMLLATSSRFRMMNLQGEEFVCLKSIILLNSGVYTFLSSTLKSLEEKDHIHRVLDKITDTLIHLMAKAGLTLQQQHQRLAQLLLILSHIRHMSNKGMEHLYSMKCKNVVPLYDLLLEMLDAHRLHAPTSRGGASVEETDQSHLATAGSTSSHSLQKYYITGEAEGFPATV
Sequence of Aromatase (Homo sapiens) (P11511 whole entry, looked up): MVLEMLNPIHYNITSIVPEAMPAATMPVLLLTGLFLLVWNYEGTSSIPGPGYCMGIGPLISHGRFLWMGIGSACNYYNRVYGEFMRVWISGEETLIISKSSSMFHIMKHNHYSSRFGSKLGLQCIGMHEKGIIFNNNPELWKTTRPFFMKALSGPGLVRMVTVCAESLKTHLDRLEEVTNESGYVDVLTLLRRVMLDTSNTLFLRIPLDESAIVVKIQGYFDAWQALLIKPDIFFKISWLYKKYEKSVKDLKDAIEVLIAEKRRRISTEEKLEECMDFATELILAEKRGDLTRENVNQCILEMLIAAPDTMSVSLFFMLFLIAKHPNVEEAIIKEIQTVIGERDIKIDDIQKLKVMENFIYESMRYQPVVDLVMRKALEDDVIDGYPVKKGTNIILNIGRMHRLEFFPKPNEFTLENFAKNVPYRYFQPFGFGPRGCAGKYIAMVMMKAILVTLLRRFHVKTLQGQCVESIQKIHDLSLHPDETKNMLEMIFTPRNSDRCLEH

O=C(OCC1CO1)C1CCCCC1C(=O)OCC1CO1 (configuration not stated)
inactive: Potency [1] | Potency [5] | Potency [6] | Potency [7] | Potency [8] | Potency [11] | Potency [12]
active: Potency [2] 8.64 µM | Potency [3] 0.77 µM | Potency [4] 9.7 µM | Potency [9] 54.5 µM | Potency [10] 27.3 µM

CCCCCCCCNC(C)C(O)c1ccc(SC(C)C)cc1 (configuration not stated)
inactive: Potency [6] | Potency [8]
active: Potency [1] 10.7 µM | Potency [2] 1.88 µM | Potency [3] 1.68 µM | Potency [4] 1.68 µM | Potency [5] 21.3 µM | Potency [9] 5.31 µM | Potency [10] 5.96 µM | Potency [12] 9.52 µM | Potency (Aromatase (Homo sapiens)) 29.8 µM

C=CC(=O)OCC(CO)(COCC(COC(=O)C=C)(COC(=O)C=C)COC(=O)C=C)COC(=O)C=C
inactive: Potency [6]
active: Potency [1] 4.31 µM | Potency [2] 0.34 µM | Potency [3] 0.428 µM | Potency [4] 0.303 µM | Potency [5] 3.84 µM | Potency [13] 1.93 µM | Potency [7] 1.2 µM | Potency [8] 1.07 µM | Potency [9] 1.52 µM | Potency [12] 21.6 µM | Potency [14] 10.8 µM [inconclusive] | Potency [15] 13.5 µM | Potency (Aromatase (Homo sapiens)) 2.4 µM

OCCN1CCN(CC/C=C2/c3ccccc3Sc3ccc(C(F)(F)F)cc32)CC1
active: Potency [2] 9.44 µM | Potency [3] 13.3 µM | Potency [4] 11.9 µM | Potency [5] 19 µM | Potency [9] 15 µM | Potency [10] 11.9 µM
inactive: Potency [1] | Potency [6] | Potency [16] | Potency [14] | activation [17] -29.2% | Potency [18] | Potency [15] | Potency (Aromatase (Homo sapiens))

CCCN(CCC)C(=O)C(CCC(=O)OCCCN1CCN(CCOC(=O)Cc2c(C)n(C(=O)c3ccc(Cl)cc3)c3ccc(OC)cc23)CC1)NC(=O)c1ccccc1 (configuration not stated)
inactive: Potency [1] | Potency [5] | Potency [6] | Potency [7] | Potency [12] | Potency [18] | Potency [15]
active: Potency [2] 23.7 µM | Potency [3] 26.6 µM | Potency [4] 23.7 µM | Potency [9] 13.3 µM | Potency [10] 26.6 µM | Potency [14] 7.56 µM [activator] | Potency [17] 0.211 µM

CCCCCCCCCCC=O
inactive: Potency [1] | Potency [2] | Potency [3] | Potency [4] | Potency [5] | Potency [13] | Potency [6] | Potency [7] | Potency [8] | Potency [9] | Potency [10] | Potency [11] | Potency [12] | Potency [15] | Potency (Aromatase (Homo sapiens))

CCCCCCCCCCCCCC[P+](CCCC)(CCCC)CCCC (tested in a mixture with another compound)
inactive: Potency [6]
active: Potency [1] 8.76 µM | Potency [2] 0.388 µM | Potency [3] 0.218 µM | Potency [4] 0.218 µM | Potency [5] 0.983 µM | Potency [13] 1.75 µM | Potency [7] 5.48 µM | Potency [8] 3.46 µM | Potency [9] 4.35 µM | Potency [15] 15.4 µM | Potency (Aromatase (Homo sapiens)) 4.35 µM

Cc1cc(O)c(C(C)(C)C)cc1Sc1cc(C(C)(C)C)c(O)cc1C
active: Potency [1] 10.9 µM | Potency [2] 21.6 µM | Potency [3] 12.2 µM | Potency [4] 12.2 µM | Potency [5] 15.5 µM | Potency [7] 38.5 µM | Potency [8] 24.3 µM | Potency [9] 3.43 µM | Potency [10] 2.43 µM | Potency [12] 17.3 µM | Potency [15] 54.4 µM | Potency (Aromatase (Homo sapiens)) 13.7 µM
inactive: Potency [6] | Potency [11]

C=CC(=O)OCC(CO)(COC(=O)C=C)COC(=O)C=C
active: Potency [1] 6.19 µM and 11 µM | Potency [2] 1.73 µM and 2.17 µM | Potency [3] 1.22 µM and 2.43 µM | Potency [4] 1.37 µM and 1.72 µM | Potency [5] 6.94 µM and 11 µM | Potency [13] 3.9 µM and 4.9 µM | Potency [7] 17.3 µM and 27.3 µM | Potency [8] 2.18 µM and 3.86 µM | Potency [9] 2.44 µM and 2.17 µM | Potency [10] 1.73 µM and 1.72 µM | Potency [12] 39 µM and 49 µM | Potency [14] 13.9 µM [inconclusive] and 12.3 µM [inconclusive] | Potency [15] 27.4 µM and 27.3 µM | Potency (Aromatase (Homo sapiens)) 2.74 µM and 5.45 µM
inactive: Potency [6] | Potency [11]

COc1ccc(C(=O)/C(Br)=C\C(=O)O)cc1
inactive: Potency [1] | Potency [5] | Potency [6] | Potency [11] | Potency [12] | Potency [14] | activation [17] 0.472% | Potency [15]
inactive and 3.86 µM (active): Potency [2]
active: Potency [4] 6.11 µM | Potency [8] 23.7 µM and 30.6 µM | Potency [9] 21.7 µM | Potency (Aromatase (Homo sapiens)) 48.6 µM
inactive and 6.11 µM (active): Potency [3]

OCCN(CCO)c1nc(N2CCCCC2)c2nc(N(CCO)CCO)nc(N3CCCCC3)c2n1
active: Potency [2] 11.9 µM | Potency [3] 9.44 µM | Potency [4] 10.6 µM | Potency [10] 23.7 µM
inactive: Potency [1] | Potency [5] | Potency [6] | Potency [8] | Potency [11] | Potency [12] | Potency (Aromatase (Homo sapiens))

CN1CCC(Nc2ncc3ncnc(Nc4ccc(F)c(Cl)c4)c3n2)CC1
inactive: Potency [1] | Potency [5] | Potency [6] | Potency [8] | Potency [12]
active: Potency [2] 13.3 µM | Potency [3] 23.7 µM | Potency [4] 21.1 µM | Potency [9] 11.9 µM | Potency [10] 9.44 µM

Reference: PubChem BioAssay (Tox21)
